# Laboratory results from PubChem BioAssay AID651768 (National Center for Advancing Translational Sciences (NCATS), 2012).
# Out of some 360,000 compounds screened, about 1,700 (0.47%) were called active. Not shown: some 2% with an inconclusive outcome. Calls come from the whole dose curve; as a rule, active = well fitted inhibition curve with a large enough effect; inconclusive = small, poorly fitted or top-dose-only effect; inactive = no such curve, though single readings can be large or run the other way. The list comes from a sample in which actives are over-represented; it also holds similar structures and randomly drawn compounds.
# Target: Bifunctional 3'-5' exonuclease/ATP-dependent helicase WRN (Homo sapiens) (UniProt Q14191)
# Sequence (Q14191 whole entry, looked up): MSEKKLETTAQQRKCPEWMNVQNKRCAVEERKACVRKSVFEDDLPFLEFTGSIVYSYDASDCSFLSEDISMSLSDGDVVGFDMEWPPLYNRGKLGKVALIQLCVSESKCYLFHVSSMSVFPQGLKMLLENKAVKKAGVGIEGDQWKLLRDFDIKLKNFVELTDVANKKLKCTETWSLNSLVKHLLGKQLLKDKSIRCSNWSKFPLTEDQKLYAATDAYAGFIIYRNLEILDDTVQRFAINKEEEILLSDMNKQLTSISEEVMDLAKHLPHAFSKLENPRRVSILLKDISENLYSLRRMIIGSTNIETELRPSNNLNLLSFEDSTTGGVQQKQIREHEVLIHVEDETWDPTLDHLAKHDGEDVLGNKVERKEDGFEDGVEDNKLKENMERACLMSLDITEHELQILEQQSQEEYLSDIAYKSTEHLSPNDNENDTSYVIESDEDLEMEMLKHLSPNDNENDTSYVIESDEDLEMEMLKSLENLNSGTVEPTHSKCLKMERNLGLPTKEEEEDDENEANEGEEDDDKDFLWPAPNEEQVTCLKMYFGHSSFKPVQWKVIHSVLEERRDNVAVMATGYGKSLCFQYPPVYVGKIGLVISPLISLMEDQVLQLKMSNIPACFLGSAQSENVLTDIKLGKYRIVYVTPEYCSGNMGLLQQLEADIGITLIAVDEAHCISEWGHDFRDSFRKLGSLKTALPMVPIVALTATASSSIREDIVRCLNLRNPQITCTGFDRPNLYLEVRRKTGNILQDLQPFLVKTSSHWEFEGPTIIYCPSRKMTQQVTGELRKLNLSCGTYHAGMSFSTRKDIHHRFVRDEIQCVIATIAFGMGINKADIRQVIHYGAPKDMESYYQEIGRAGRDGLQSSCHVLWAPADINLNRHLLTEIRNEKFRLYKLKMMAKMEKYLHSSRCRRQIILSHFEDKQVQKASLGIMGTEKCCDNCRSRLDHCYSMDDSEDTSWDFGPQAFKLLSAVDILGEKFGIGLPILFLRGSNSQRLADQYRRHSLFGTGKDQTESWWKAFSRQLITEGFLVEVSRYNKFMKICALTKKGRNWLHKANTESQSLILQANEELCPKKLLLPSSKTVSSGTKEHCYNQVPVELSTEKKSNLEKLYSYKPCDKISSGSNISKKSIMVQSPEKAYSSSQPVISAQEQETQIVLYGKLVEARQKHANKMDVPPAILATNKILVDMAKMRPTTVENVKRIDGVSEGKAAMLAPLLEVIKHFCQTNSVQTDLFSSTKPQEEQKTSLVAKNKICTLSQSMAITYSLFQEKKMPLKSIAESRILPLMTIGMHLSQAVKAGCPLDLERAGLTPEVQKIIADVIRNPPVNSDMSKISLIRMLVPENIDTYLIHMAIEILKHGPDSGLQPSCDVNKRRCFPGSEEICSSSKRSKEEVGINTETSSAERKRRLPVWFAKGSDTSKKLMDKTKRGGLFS
# Assay: qHTS for Inhibitors of WRN Helicase; note: nearly all actives have a fitted effect of over 55% in size
# Details: WRN helicase unwinding, fluorescent forked duplex, kinetic; series mostly up to 114 µM; activity change, negative = inhibition: at the top concentration
# Outline: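 Fluorescence dequenching readout, ex 525 nm/em 598 nm, kinetic mode: forked duplex DNA (100 nM final) with adjacent fluorophore and quencher unwound by WRN (20 nM final) with 2 mM ATP. Compound preincubation 15 min, room temperature.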
# % is set by controls: 0 for no effect and ±100 for the full control effect; potency is the fitted concentration of half-maximal effect.
SMILES,"activity change, negative = inhibition",Potency
Cc1ccc(/C=C(\C#N)C(=O)Nc2cccc3ncccc23)o1,,20 µM (active)
Cc1cc(Cl)ccc1C(=O)C1CCCN(C(=O)c2nonc2C)C1 (stereo not given),-10.6% (inactive),
O=C(/C=C/Sc1ncn[nH]1)c1ccc(Cl)cc1,,35.5 µM (active)
COc1ccc(Cn2c(=O)sc3ccccc32)cc1OC,1.12% (inactive),
CCc1noc(C)c1C(=O)Oc1ccc(N(C)S(=O)(=O)c2ccc(C)c(C)c2)cc1,3.71% (inactive),
CCN(CC)CCNCC(=O)Nc1ccc(Oc2ccccc2)cc1,-0.611% (inactive),
COCCNC(=O)CSc1nc(N)c(NC(=O)c2ccco2)c(=O)[nH]1,-1.82% (inactive),
O=C(CC1SC(N2CCOCC2)=NC1=O)Nc1ccccc1F (stereo not given),6.19% (inactive),
O=C(CSC1=Nc2ccccc2C2=NC(c3ccccc3)C(=O)N12)NCC1CCCO1 (stereo not given),-2.26% (inactive),
O=C(CSC(=S)N1CCOCC1)c1ccccc1,-0.697% (inactive),
O=C(c1ccccc1)c1cc(-c2ccccn2)c(N2CCOCC2)s1,1.8% (inactive),
O=C(Nc1ccccc1)c1nnsc1S(=O)(=O)c1ccc(Cl)cc1,,44.7 µM (active)
CC1=NN(c2ccc(Cl)c(C(=O)O)c2)C(=O)/C1=C/c1ccc(-c2ccccc2[N+](=O)[O-])o1,,44.7 µM (active)
Cc1cc2nc3n(c2cc1C)CC1CC(C(=O)NCCC(C)C)N(C)C31 (stereo not given),8.32% (inactive),
O=C(Nc1ccc(S(=O)(=O)N2CCOCC2)cc1)C1CCN(S(=O)(=O)c2ccc(Cl)cc2)CC1,-7.36% (inactive),
Cc1ccccc1-c1nc(NC(C)C)nc2cc(-c3ccccc3)sc12,1.98% (inactive),
COc1ccc2ccn(C)c2c1,-28.2% (inactive),
O=C1NC[C@H](CCCCN2CCN(CCc3ccccc3)C(=O)C2=O)N(CC2CCCCC2)C1=O,3.05% (inactive),
COC(=O)CCCCC1=CCC2C(=O)C=C(O)C2C1 (stereo not given),,50.1 µM (active)
COc1ccc(NC(=O)c2cc(-c3cc(OC)c(OC)c(OC)c3)nc3ccccc23)c(OC)c1,1.58% (inactive),
Cc1cc(C)nc(S/C=C/C(=O)c2ccccc2)n1,-24.2% (inactive),
N#Cc1ccc(OCC(=O)NC(=O)NC2CCS(=O)(=O)C2)cc1 (stereo not given),0.741% (inactive),
O=C(NCCCn1ccnc1)C(=O)c1cn(CC(=O)N2CCCCCC2)c2ccccc12,-2.75% (inactive),
CC1CCCC(NC(=O)c2cc(-c3ccncc3)nc3ccccc23)C1C (stereo not given),1.59% (inactive),
O=C(Cc1ccc([N+](=O)[O-])cc1)N/N=C/c1ccco1,2.17% (inactive),

SMILES,"activity change, negative = inhibition",Potency
COC(=O)[C@@]12C[C@@H](CC(=O)NCCCCc3ccccc3)C(=O)N(Cc3ccccc3)C1=CCC(C)(C)C2,-4.01% (inactive),
O=C(O)CSC(NC(=O)c1cccnc1)(C(F)(F)F)C(F)(F)F,-5.55% (inactive),
Cc1ccc(CCC(=O)Nc2ncc(Cc3cc(Cl)ccc3Cl)s2)o1,-18.6% (inactive),
Cc1nnsc1S(=O)(=O)Cc1ccccc1Cl,6.13% (inactive),
CCOC(=O)c1[nH]c2ccc(OC)cc2c1NC(=O)N1CCOCC1,-19.4% (inactive),
CC(C)C1N=C2c3ccccc3N=C(SCC(=O)c3ccc(O)c(O)c3)N2C1=O (stereo not given),,17.8 µM (active)
CCc1nnc(NC(=O)c2cc(S(=O)(=O)N3CCCCC3)ccc2C)s1,0.0692% (inactive),
CC12CCC(C(=O)N(CCC#N)CCC#N)(CC1=O)C2(C)C (stereo not given),-12% (inactive),
NC(=O)CSC1=Nc2ccccc2C2=NC(CCC(=O)NCc3ccc(F)cc3)C(=O)N12 (stereo not given),-10% (inactive),
COC(=O)[C@@]12C[C@@H](CC(=O)N3CCC(c4ccccc4)CC3)C(=O)N(Cc3ccccc3)C1=CCC(C)(C)C2,-4.93% (inactive),
COc1cc2cc(CN(CCN3CCCC3)C(=O)Nc3ccccc3Cl)c(=O)[nH]c2cc1OC,-9.47% (inactive),
CCOC(=O)N1CCN(C(=O)c2ccc(CN(c3ccc(C)c(C)c3)S(C)(=O)=O)cc2)CC1,2.1% (inactive),
Cn1cnnc1SCC(=O)Nc1ccc(N2CCOCC2)cc1,3.56% (inactive),
COC(=O)c1ccc(COc2ccc(/C=C/C(=O)c3ccc(OC)c(CSCC(=O)O)c3)cc2OC)cc1,,44.7 µM (active)
N#CCSc1ccccc1NC(=O)CN1C(=O)NC(CCc2ccccc2)C1=O (stereo not given),25.6% (inactive),
CCOC(=O)c1cc(-c2ccc(F)cc2)n(CC(=O)NCc2ccccn2)c1C,1.61% (inactive),
CC(C)OC(=O)c1ccc(NCc2cc(O)ccc2O)cc1Cl,-17% (inactive),
Cc1ccc(NC(=O)Cn2sc3ccccc3c2=O)cc1,0.388% (inactive),
CC(=O)Nc1ccc(S(=O)(=O)NCC(=O)OCc2cc(=O)oc3ccc4ccccc4c23)cc1,-10.6% (inactive),
O=C1CC2(CCCCC2)Oc2ccc(OCC(=O)N3CCOCC3)cc21,-7.15% (inactive),
O=C(NC1=CC(=O)c2ccccc2C1=O)c1ccccc1,-14.7% (inactive),
O=C(N/N=C/c1ccco1)c1ccc(C(=O)N/N=C/c2ccco2)o1,,39.8 µM (active)
CCC(=O)Nc1c(C)n[nH]c1C,-26.6% (inactive),
CC(=O)Nc1ccc(Nc2c3ccccc3nc3ccccc23)cc1,,25.1 µM (active)
Cc1ccc(S(=O)(=O)N2CCC(=O)N([C@H](COCc3ccccc3)Cc3ccccc3)CC2)cc1,5.73% (inactive),

SMILES,"activity change, negative = inhibition",Potency
O=C1Nc2ccccc2-n2nnnc2C1N1CCN(c2cccc(C(F)(F)F)n2)CC1 (stereo not given),-3.28% (inactive),
O=C(COC(=O)c1cnccn1)Nc1ccc(Cl)cc1C(F)(F)F,-3.76% (inactive),
CC1(c2cccc(N)c2)OCCO1,4.67% (inactive),
CCCCOc1ccc(Cl)cc1CSc1nncn1N,3.38% (inactive),
Cc1nnc(SCC(=O)Nc2ncc3c(n2)CC(C)(C)CC3=O)s1,-12.5% (inactive),
CCN(CC)CC(=O)Nc1sc2c(c1C(=O)c1ccccc1C)CCC2,-17.1% (inactive),
Cc1cccc(C)c1Nc1nnc(SCC(=O)NCCCN2CCCC2=O)s1,-7.98% (inactive),
COc1ccccc1C(CNC(=O)c1cccc(NS(=O)(=O)c2ccc(Br)cc2)c1)N(C)C (stereo not given),3.56% (inactive),
CSc1nnc(C2CCCN(CC(=O)Nc3ccccc3N3CCOCC3)C2)n1C(C)C (stereo not given),1.51% (inactive),
OC(c1ccccc1)(c1ccccc1)C1CCN(CCCOc2ccccc2)CC1,-2.24% (inactive),
COc1ccc(Br)cc1/C=N/Nc1ccc(S(=O)(=O)Nc2ccccc2C(=O)O)cc1[N+](=O)[O-],,39.8 µM (active)
CC(C)NC(=S)Nc1cccc2cnccc12,-2.33% (inactive),
S=c1[nH]nc(-c2ccco2)n1/N=C/c1ccc(Br)s1,-15.2% (inactive),
COc1cccc(NCCC(=O)c2cccc([N+](=O)[O-])c2)c1,-18% (inactive),
CC1CCCN(CCCNC(=O)CN2C(=O)COc3ccc(S(=O)(=O)N4CCOCC4)cc32)C1 (stereo not given),-5.24% (inactive),
C=CS(=O)c1sc(Cl)c(N2CCOCC2)c1[N+](=O)[O-] (stereo not given),,31.6 µM (active)
O=C1C=CC(=O)N1c1ccc(N2CCCCC2)cc1,,39.8 µM (active)
Nc1ccc2nc3c(=O)[nH]c(=S)[nH]c3nc2c1,,7.08 µM (active)
O=C(OC12CC3CC(CC(C3)C1)C2)c1ccc(NCc2cc(O)ccc2O)cc1,-8.66% (inactive),
CCCCCCCNc1nc(Cl)nc(NCCO)n1,10.9% (inactive),
Cc1c(C(=O)NCCN(C)C)oc2ccc(S(=O)(=O)N3CCCC3)cc12,0.474% (inactive),
Cc1ccc(Cc2cnc(N)s2)o1,,44.7 µM (active)
CCc1nnc(NC(=O)c2ccco2)s1,22% (inactive),
COc1ccc2c(c1)c(=Cc1ccc(N(C)C)cc1)c1cc(-c3ccccc3)[n+](C)n12,,28.2 µM (active)
CCc1ccc(CN(C)C(=O)CCc2nnc(-c3ccc(-c4ccccc4)cc3)o2)nc1,-8.97% (inactive),

SMILES,"activity change, negative = inhibition",Potency
CCOC(=O)COc1cc(OCC(=O)OCC)c2c(=O)cc(-c3ccccc3)oc2c1,1.62% (inactive),
CCOC(=O)N1CCC(NC(=O)CN2C(=O)COc3ccc(C(C)(C)C)cc32)CC1,3.66% (inactive),
CC(C)CCN1C(=O)c2ccc(C(=O)Nc3cccc(S(N)(=O)=O)c3)cc2C1=O,-16.1% (inactive),
COc1cccc(CNC(=O)[C@@H]2CCCN2C(=O)[C@@H]2CCCN2C(=O)c2ccccc2)c1,-0.0408% (inactive),
CC[C@]12c3[nH]c4ccc(OC)cc4c3CCN1C(=O)C(CC(=O)NCCN1CCOCC1)C[C@@H]2C(=O)N1CCN(C(=O)C2CC2)CC1 (stereo not given in full),10.8% (inactive),
Cc1cccc(N2CC(C)Cn3c2nc2c3c(=O)n(CC(=O)OCc3ccccc3)c(=O)n2C)c1 (stereo not given),-4.82% (inactive),
O=S(=O)(NC1CC1)c1ccc(Cl)cc1,-0.583% (inactive),
CCCC1(C(=O)OC)NC(c2ccco2)C2C(=O)N(C)C(=O)C21 (stereo not given),,inactive
COc1ccc(C)cc1NC(=O)CN(C)S(=O)(=O)c1ccc2c(c1)n(C)c(=O)c(=O)n2C,6.64% (inactive),
Clc1ccccc1CSc1nnc(-c2ccco2)c(-c2ccco2)n1,,50.1 µM (active)
CCCCSc1nnc2c(n1)OC=Nc1ccccc1-2,1.18% (inactive),
O=C1Nc2ccc(Br)cc2/C1=N/N=C/C1=C(N2CCOCC2)C(=C\c2ccccc2)/CC1,-6.34% (inactive),
C=CCN1CCN(c2ccncc2S(=O)(=O)N2CCN(C)CC2)CC1,-5.89% (inactive),
Cc1ccnc(-n2sc3ccccc3c2=O)n1,,31.6 µM (active)
COc1cccc(/C=N/Nc2ccc(S(=O)(=O)Nc3ccccc3C(=O)O)cc2[N+](=O)[O-])c1O,,39.8 µM (active)
O=C(Nc1cccc([N+](=O)[O-])c1)N1CCc2ccccc2C1,-7.84% (inactive),
COc1ccc(Cl)cc1NC(=O)CCS(=O)(=O)c1ccc(Br)cc1,,44.7 µM (active)
Cc1nc2ccc(S(=O)(=O)NCC(=O)O)cc2s1,2.69% (inactive),
COC(=O)[C@@]1(Cc2ccc(F)cc2)[C@H]2c3cc(C(=O)N4CCCC4)n(C[C@H](O)CO)c3C[C@H]2CN1C(=O)c1ccccc1,-0.35% (inactive),
CCOc1ncccc1C(=O)NNC(=O)c1cccc(S(=O)(=O)Nc2ccccc2OC)c1,-11.4% (inactive),
CCN1CCC2(CC1)N=C(c1ccc(F)cc1)C(=S)N2C(=O)c1ccc(C)cc1,-10.9% (inactive),
N#Cc1c(C(F)(F)F)cc(-c2cccs2)nc1N1CCCCC1,2.23% (inactive),
O=C(CCN1CCc2ccccc2C(O)(c2ccccc2)C1)c1ccc2c(c1)OCCO2 (stereo not given),,31.6 µM (active)
C[C@@H]1CN([C@H](C)CO)C(=O)CCCn2cc(nn2)CO[C@H]1CN(C)S(=O)(=O)c1ccc(Oc2ccccc2)nc1,6.33% (inactive),
COc1cc(O)c2c(=O)c3c(O)c(O)ccc3oc2c1OC,2.49% (inactive),
